{"source": "PubChem BioAssay (Tox21)", "note": "Records with an inconclusive call do not appear. Entries that show only a call come without a potency. More than one record can exist for a structure, and the calls need not agree. Calls of active or inactive are those of the source. Calls follow the shape of the dose curve; as a rule, active = well fitted cell-killing curve with a large enough effect in the repeat runs; inconclusive = weak or mixed curves, or effect the other way; inactive = flat fitted curve, though single readings scatter. Potency is read from the fitted curve at half-maximal effect.", "data": [{"experiment": "Human pregnane X receptor (PXR) small molecule agonists, qHTS cell viability counter screen (AID 1346977); also: nearly all actives have a fitted effect of over 50% in size", "conditions": "PXR-Luc HepG2 viability, CellTiter-Fluor, 24 h; series mostly up to 92.4 µM", "text": "U.S. Tox21 Program National Center for Advancing Translational Sciences [NCATS] NIH Chemical Genomics Center [NCGC] U.S. Environmental Protection Agency [EPA] National Institutes of Environmental Health Sciences [NIEHS] National Toxicology Program [NTP] U.S. Food and Drug Administration [FDA] Tox21 Assay Overview: The human pregnane X receptor (hPXR) regulates the expression of several drug metabolizing enzymes and induction of these proteins is a major mechanism for developing drug resistance in cancer. One such key enzyme catalyzing the drug metabolism is cytochrome P450 3A4 (CYP3A4). Changes in CYP3A4 expression affect drug metabolism, thereby reducing the therapeutic efficacy and altering toxicological response to a drug and which finally causes adverse drug interaction. To screen Tox21 libraries for compounds that activate hPXR-mediated CYP3A4 gene expression, PXR-Luc HepG2 cells were used. Also cytotoxicity of the compounds was tested in parallel by measuring the cell viability using CellTiter-Fluor assay system in the same wells.\nTox21 Assay Protocol Summary: PXR-Luc HepG2 cells were dispensed at 2,000 per well in 5uL of assay medium containing 5% charcoal-stripped FBS into white solid bottom 1536-well plates (Corning Life Sciences, Corning, NY) using a Multidrop Combi (Thermo Scientific, Waltham, MA) dispenser. The assay plates were incubated at 37 C and 5% CO2 for 5hr, and then 23nL of compounds dissolved in DMSO and positive control were transferred using a Pintool station (Wako, San Diego, CA). The assay plates were incubated at 37C and 5% CO2 for 24hr. For cytotoxicity read, after 23hr incubation at 37C, 1uL CellTiter-Fluor reagent (Promega Corporation, Madison, WI) was added to each well of the assay plates using Flying Reagent Dispenser (FRD, Aurora Discovery, San Diego, CA). After 1hr incubation at 37C and 5% CO2, the fluorescence signal was quantified using a ViewLux plate reader (PerkinElmer, Shelton, CT).", "values": [{"compound": "O=c1cc[nH]c(=S)[nH]1", "Potency": "inactive"}, {"compound": "Nc1ccc(S(=O)(=O)Nc2nccs2)cc1", "Potency": "inactive"}, {"compound": "NS(=O)(=O)c1cc(C(=O)O)c(NCc2ccco2)cc1Cl", "Potency": "inactive"}, {"compound": "Cc1ccc(C)c(OCCCC(C)(C)C(=O)O)c1", "Potency": "inactive"}, {"compound": "Nc1ccc(S(=O)(=O)c2ccc(N)cc2)cc1", "Potency": "inactive"}, {"compound": "CC(O)C(=O)O", "note": "(stereo not given)", "Potency": "inactive"}, {"compound": "O=C(O)C(=O)O", "Potency": "inactive"}, {"compound": "O=S(=O)(O)NC1CCCCC1", "Potency": "inactive"}, {"compound": "CCCNC(=O)NS(=O)(=O)c1ccc(Cl)cc1", "Potency": "inactive"}, {"compound": "Nc1ccn([C@H]2CC[C@@H](CO)O2)c(=O)n1", "Potency": "inactive"}, {"compound": "Oc1ccc(/C=C/c2cc(O)cc(O)c2)cc1", "Potency": "inactive"}, {"compound": "O=C(c1ccccc1)c1ccccc1", "Potency": "inactive"}, {"compound": "NC(=O)NC1NC(=O)NC1=O", "note": "(stereo not given)", "Potency": "inactive"}, {"compound": "Cc1cc(=O)n(-c2ccccc2)n1C", "Potency": "inactive"}, {"compound": "OC(Cn1cncn1)(Cn1cncn1)c1ccc(F)cc1F", "Potency": "inactive"}, {"compound": "COc1c2occc2cc2ccc(=O)oc12", "Potency": "inactive"}, {"compound": "Nc1ccc(C(=O)O)cc1", "Potency": "inactive"}, {"compound": "O=C(C1CCCCC1)N1CC(=O)N2CCc3ccccc3C2C1", "note": "(stereo not given)", "Potency": "inactive"}, {"compound": "O=C(O)c1cc(N=Nc2ccc(S(=O)(=O)Nc3ccccn3)cc2)ccc1O", "Potency": "39.8 µM (active)"}, {"compound": "Cn1cc[nH]c1=S", "Potency": "inactive"}, {"compound": "CCCCC1C(=O)N(c2ccccc2)N(c2ccccc2)C1=O", "Potency": "inactive"}, {"compound": "O=C(O)c1cccc([N+](=O)[O-])c1", "Potency": "inactive"}, {"compound": "NNC(=O)c1ccncc1", "Potency": "inactive"}, {"compound": "Cn1c(=O)c2[nH]cnc2n(C)c1=O", "Potency": "inactive"}, {"compound": "O=C(O)CCCCC(=O)O", "Potency": "inactive"}, {"compound": "CNC[C@H](O)c1cccc(O)c1", "Potency": "inactive"}, {"compound": "CC1(C)[C@@H]2CC[C@@]1(C)C(=O)C2", "Potency": "inactive"}, {"compound": "CC(=O)OCC(COC(C)=O)OC(C)=O", "Potency": "inactive"}, {"compound": "NC(N)=O", "Potency": "14.1 µM (active) and inactive"}, {"compound": "O=C(O)CCCCCCCC(=O)O", "Potency": "inactive"}, {"compound": "CC(C)(Oc1ccc(C2CC2(Cl)Cl)cc1)C(=O)O", "note": "(stereo not given)", "Potency": "inactive"}, {"compound": "O=C(O)CCC(=O)O", "Potency": "inactive"}, {"compound": "CCOc1ccc(NC(=O)CC(C)O)cc1", "note": "(stereo not given)", "Potency": "inactive"}, {"compound": "c1ccc2[nH]ccc2c1", "Potency": "17.8 µM (active) and inactive"}, {"compound": "CC(=O)Nc1nnc(S(N)(=O)=O)s1", "Potency": "inactive"}, {"compound": "CC(O)CN(CCN(CC(C)O)CC(C)O)CC(C)O", "note": "(stereo not given)", "Potency": "inactive"}, {"compound": "CCCCC(CC)COC(=O)/C=C/c1ccc(OC)cc1", "note": "(stereo not given)", "Potency": "inactive"}, {"compound": "CCCCOC(=O)CC(CC(=O)OCCCC)(OC(C)=O)C(=O)OCCCC", "Potency": "inactive"}, {"compound": "CC(O)CO", "note": "(stereo not given)", "Potency": "inactive"}, {"compound": "CC(=O)NS(=O)(=O)c1ccc(N)cc1", "Potency": "inactive"}]}]}
